Screens (PubChem BioAssay)
Sampled rows, rich in hits. Any-hit rate of the full collection: about 0.45%.
EPAC2 ag – agonists of human EPAC2 (RAPGEF4); Q8WZA2; EPAC2 activation, biochemical qHTS; response scale: 100% = 6.5 mM cAMP response; Potency, µM (doses to about 154 µM), inactives show at the top dose activation, most hits filed as activators; actives 0.079% (n = 360,000); AID 720711; note: nearly all actives have a fitted effect of over 50% in size
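EPAC2 (100 nM) mixed with Rap1B loaded with BODIPY-GDP (250 nM) plus 50 uM unlabeled GDP; compounds pinned in, 5 min RT, then read every 5 min for 30 min (ex 480, em 540 nm). Normalized to cAMP control.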
USP1-UAF1 inh – inhibitors of human USP1/UAF1 deubiquitinase. Potency, µM (top dose mostly 57.1 µM), for the others: at the highest dose activity change, negative = inhibition, actives largely listed as inhibitors. recombinant USP1/UAF1, Ub-Rhodamine cleavage fluorescence. AID 743255. actives 0.23% (n = 390,000). O94782; note: % is set by controls: 0 for no effect and ±100 for the full control effect; nearly all actives have a fitted effect of over 60% in size
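Step one: compound is pinned into 1nM USP1/UAF1 in HEPES pH 7.8 buffer with TCEP. Step two: 15 min room-temperature incubation. Step three: Ub-Rho (150nM final) starts cleavage, tracked by fluorescence over six one-minute reads.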
USP2a block – USP2a (human) protease inhibition. USP2 core, Ub-CHOP2 coupled fluorogenic reporter, 485/531. Potency, µM (titrated, usually from 38.3 µM), for the others: top-dose activity change, negative = inhibition, most hits filed as inhibitors. actives 0.01% (n = 330,000). AID 463254;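 note: plate controls were DMSO wells for no effect and full inhibition by NEM control for full effect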
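Deubiquitinase activity read as fluorescence (485/531 nm) after Ub-CHOP2 cleavage activates the enterokinase reporter on its substrate; USP2 core 10nM, Ub-CHOP2 and substrate 25nM each, 30min compound preincubation then 60min RT; data normalized to NEM, curves fitted.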
EPAC2 antag – EPAC2 (human) antagonism | Q8WZA2 | EPAC2 GEF exchange of Rap1B-BODIPY-GDP, fluorescence | Potency, µM (series often up to 114 µM), for inactives: top-dose activity, negative = inhibition, most hits filed as inhibitors | actives 0.18% (n = 360,000); note: % is set by controls: 0 for no effect and ±100 for the full control effect; nearly all actives have a fitted effect of over 45% in size
EPAC1 agonist – agonists of human EPAC1. O95398. EPAC1 agonist qHTS, biochemical assay; response scale: 100% = response to 6.5 mM cAMP. Potency, µM (top dose mostly 154 µM), without a hit: at the highest dose activation, hits mostly activators. actives 0.073% (n = 360,000). AID 720707; note: nearly all actives have a fitted effect of over 60% in size
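Compounds were pinned as a concentration titration into mixtures of EPAC1 (100 nM), BODIPY-GDP-loaded Rap1B (250 nM) and GDP (50 uM). After 5 min at room temperature, fluorescence was followed for 30 min; activity was scaled to 6.5 mM cAMP.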
EPAC1 antag – EPAC1 (human) antagonism. O95398. EPAC1 GEF assay, Rap1b-BODIPY-GDP exchange fluorescence. Potency, µM (doses to about 115 µM), without a hit: top-dose activity change, negative = inhibition, most hits filed as inhibitors. actives 0.14% (n = 360,000). AID 720709;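 note: plate controls were vehicle for no effect and positive control for full effect; nearly all actives have a fitted effect of over 50% in size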
The depositor's hits bear a star; ? = inconclusive; / = no result shown. Calls come from the whole dose curve; as a rule, active = well fitted curve in the direction sought with a large enough effect; inconclusive = small, poorly fitted or top-dose-only effect, or another doubt; inactive = no such curve, though single readings can be large; an effect the other way counts as inactive or inconclusive. Potency is the fitted concentration of half-maximal effect.

SMILES	EPAC2 ag	USP1-UAF1 inh	USP2a block	EPAC2 antag	EPAC1 agonist	EPAC1 antag
CSC1=NSC2=NC(=O)/C(=C\c3coc4ccccc4c3=O)C(=N)N12	?	22µM*	?	84%	63µM*	53%
N#C/C(=C(/O)C(Cl)(Cl)Cl)c1nc2ccccc2[nH]1	-1%	-8%	-1%	13µM*	-2%	-7%
CC[C@@]1(O)C(=O)OCc2c1cc1n(c2=O)Cc2cc3c(CN(C)C)c(O)ccc3nc2-1	?	25µM*	/	87%	?	8%
CC1=NN(c2cccc(C(=O)O)c2)C(=O)/C1=C\C=C/c1ccccc1	0%	?	2%	16µM*	-3%	-6%
C[C@H]1O[C@@H](n2cc(F)c(=O)[nH]c2=O)[C@H](O)[C@@H]1O	3%	-14%	0%	-9%	-8%	-8%
CN(C)c1ccc(/C=C/C(=O)c2ccc3c(c2)OCO3)cc1	100µM*	25µM*	18%	59%	63µM*	89%
O=C(NCc1ccccc1)c1ccc2c(c1)nc1n2CCOC1	/	4%	/	/	/	/
O=c1[nH]c2c(s1)C=Nc1ccccc1N2	?	28µM*	?	51%	27%	30%
CCc1nnc(NS(=O)(=O)c2ccc(NC(=S)NC(=O)c3ccc(Br)cc3)cc2)s1	6%	-19%	-8%	-16%	1%	56µM*
COc1cccc(C2c3[nH]c4ccccc4c3CCN2Cc2ncc[nH]2)c1 (stereo not drawn)	7%	-33%	13%	50µM*	6%	-4%
CCc1nnc(NS(=O)(=O)c2ccc(N/C=C\C(=O)c3ccc4ccccc4c3)cc2)s1	6%	-18%	0%	-8%	3%	50µM*
C[n+]1c(-c2ccccc2)cc2c(=Cc3ccccc3)c3ccccc3n21	14%	4µM*	/	2%	8%	0%
Cc1cccc(N=C2NC(=O)/C(=C/C=C/c3ccco3)S2)c1C	3%	-18%	?	-1%	11%	?
CCCCn1c(=O)n(-c2cc(OC)ccc2OC)c(=O)c2c3c(sc21)CN(C(C)=O)CC3	/	-16%	/	/	/	/
CCOc1ccccc1NC(=O)Nc1ccc2c(c1)OCO2	10%	-25%	-5%	-5%	-6%	-3%
COc1cccc(NC(=S)NCCC(c2ccccc2)c2ccccc2)c1	10%	-17%	-8%	0%	7%	-9%
O=C(c1ccc2c(c1)N(Cc1ccc(Cl)cc1)C(=O)c1ccccc1S2(=O)=O)N1CCCC1	/	-17%	/	/	/	/
O=S(=O)(Nc1nc(-c2sccc2Cl)cs1)c1cc(Cl)ccc1Cl	-24%	?	?	50µM*	-12%	79µM*
O=[N+]([O-])c1cc(Cc2ccccc2)cc(C=Nc2ccc(N3CCOCC3)cc2)c1O	-6%	25µM*	2%	?	2%	0%
COc1ccc(NC(=O)CN2C(=O)COc3ccc(S(=O)(=O)Nc4ccccc4)cc32)cc1	/	-30%	/	/	/	/
COC(=O)N(C)C[C@@H]1OCc2cn(nn2)CCCC(=O)N([C@@H](C)CO)C[C@H]1C	4%	-4%	/	0%	13%	-16%
N#Cc1c(NC(=O)C2CC=CCC2C(=O)O)sc2c1CCCCCC2 (stereo not drawn)	2%	2%	3%	-26%	11%	79µM*
Cc1coc2c1C(=O)C(=O)c1c-2ccc2c1CCCC2(C)C	-6%	?	-2%	13%	-30%	?
CCOc1ccc2nc3cc(N=Nc4ccc(N)nc4N)ccc3c(N)c2c1	26%	16µM*	/	?	-9%	9%
COc1ccc(/C=N/NC(=O)CCN2CCN(c3ccccc3)CC2)c(OC)c1OC	0%	-7%	-2%	8%	-2%	2%
SMILES	EPAC2 ag	USP1-UAF1 inh	USP2a block	EPAC2 antag	EPAC1 agonist	EPAC1 antag
COc1cc(Cl)c(NS(=O)(=O)c2ccc(-c3ccc(=O)[nH]n3)o2)c(OC)c1	8%	-14%	0%	-4%	4%	-10%
COc1ccc(C2CC(=O)N3CN(C4CCCCC4)CSC3=C2C#N)c(OC)c1 (stereo not drawn)	/	2.2µM*	/	/	/	/
COc1ccc2c(c1)Cc1sc(NC(=O)c3cccc(C)c3)nc1-2	/	35µM*	/	/	/	/
O=C(C1CCC1)N1CCc2cc(S(=O)(=O)NCCc3ccccc3)ccc21	/	-10%	/	/	/	/
COc1cc(CNc2ccc(O)cc2)cc(Br)c1OCc1ccccc1F	3%	?	2%	?	-1%	28µM*
Cc1ccc([C@@]2(OC(=O)c3ccccc3)C(=O)N(C(=O)OC(C)(C)C)c3ccccc32)cc1	4%	/	/	6%	3%	6%
NC1=CC(=O)C(=O)c2ccccc21	4%	16µM*	/	-6%	3%	-14%
CCCCN1C(=O)/C(=C/C=C2\Oc3ccccc3N2CC)SC1=S	32µM*	?	28%	30%	?	-14%
Cc1c(Br)c(O)c(Br)c(O)c1/C=N/n1c(-c2ccccc2)n[nH]c1=S	9%	-10%	4%	-13%	4%	56µM*
O=C(Cc1ccccc1Cl)Nc1ccc(S(=O)(=O)Nc2nccs2)cc1	-9%	-26%	2%	1µM*	2%	-23%
CCOC(=O)NNc1ccc2nonc2c1[N+](=O)[O-]	12%	25µM*	-3%	?	-6%	?
O=S(=O)(O)c1ccc(N=NNc2ccc(Br)cc2)cc1	-4%	-19%	0%	45µM*	-10%	-8%
O=C1C(=C(I)I)c2ccccc2-c2ccccc21	?	28µM*	/	?	11%	25µM*
Cc1ccc(C)c(S(=O)(=O)/N=C2\C=C(NS(=O)(=O)c3ccccc3)C(=O)c3ccccc32)c1	11%	16µM*	4%	?	11%	10%
CC(CNC(=O)c1ccc2nc(Cc3ccccc3)oc2c1)c1ccccc1 (stereo not drawn)	/	-30%	/	/	/	/
CCN1C(=O)N(S(=O)(=O)c2ccc(C)cc2)[C@@H](c2ccccc2)C(C(=O)OC)=C1C	14%	?	5%	-18%	0%	5%
